Drawing on PubChem BioAssay AID463173 (ICCB-Longwood Screening Facility, Harvard Medical School, 2010), this text covers survival for 26 compounds.

Out of some 52,000 compounds screened, about 4,300 (8.3%) were called active. Cut-off read from the data, not from the text of the source: active = survival mostly below about 52% (no sharp cut-off); inactive = mostly above about 56%. What follows is part of a selection rich in actives, with near analogues and random picks from the rest.

The experiment deals with DeltatarO mutant. Put plainly: S. aureus survival, RN4220 and DeltatarO strains – OD600, teichoic acid synthesis inhibitors, primary screen (AID 463173). The settings on record: S. aureus RN4220 wild type/DeltatarO growth, OD600, 18 h, hits give low values, screened at 18.75 µg/mL (by protocol).
As to `CCOc1ccc(N(c2nc(-c3ccc(OC)c(OC)c3)no2)c2nc(-c3ccc(OC)c(OC)c3)no2)cc1`, the survival was 73% (inactive).

As for `Cc1cc(Cl)ccc1NC(=O)CCCn1nc(C)c2c(C)n(-c3ccccc3)nc2c1=O`, the survival was 112% (inactive). Then `Cc1cc(O)c(C(c2ccccc2)N2CCN(c3ccc(F)cc3)CC2)c(=O)n1Cc1ccco1` (stereo unspecified), with 67% (inactive).

Consider `Cc1ccc(C)c(NC(=O)CSc2nc(=O)n(CCN(C)C)c3c2CCC3)c1`, for which the survival was 79% (inactive). Then `O=c1sc2ccccc2n1CCc1ccccc1`, with 104% (inactive); and `O=C(CSc1oc(-c2ccccc2)nc1S(=O)(=O)c1ccccc1)c1ccccc1`, with 148% (inactive); and `CCOc1ccc(CCNC(=O)C2CCN(C(=O)N3CC(CC)Oc4ccc(C)cc43)CC2)cc1` (stereo unspecified), with 63% (inactive).

With `COc1ccc(CC(=O)Nc2nc3c(s2)CCCC3)cc1`, the survival was 95% (inactive). For the compound `CCc1ccc(NC(=O)N2CCOc3ccc(Cl)cc32)cc1`, the survival was 65% (inactive).

In the case of `COc1cccc(-c2cc(C(=O)NCc3ccccc3)no2)c1`, the survival is 45% (active).

Regarding `COc1ccc(OC)c(NC(=O)CSc2cn(CC(=O)N3CCOCC3)c3ccccc23)c1`, the survival was 91% (inactive). The figure for `COc1ccc(NC(c2ccc(F)cc2)c2nnc(-c3ccccc3Cl)o2)cc1Cl` (stereo unspecified) is 78% (inactive); for `CN1CCN(C(=O)c2ccc(N(C)S(C)(=O)=O)cc2)CC1` it is 107% (inactive); for `OC1CN=C2C=CC=CN2C1` (stereo unspecified) it is 89% (inactive). Then `CCOc1cccc2cc(-c3cn4c(n3)sc3cc(C)ccc34)c(=O)oc12`, with -4% (active). Then `Cn1c(=O)c2c(-c3ccc(Br)cc3)n(Cc3ccc(F)cc3)cc2n(C)c1=O`, with 49% (active); and `COc1ccc(C(=O)Nc2nnc(S(=O)(=O)N3CCN(c4ccc(C)cc4)CC3)s2)cc1`, with 48% (active). Take `COc1ccc(OCC(=O)Nc2ccc(-c3nc4cc(Cl)ccc4o3)cc2)cc1`: the survival is 134% (inactive).

Take `O=C(NCc1ccccc1)c1ccc2c(c1)N(Cc1cccc(Cl)c1)C(=O)c1ccccc1S2(=O)=O`: the survival is 93% (inactive). Then `COc1ccc(NC(=O)c2oc3ccccc3c2NC(=O)c2cc3ccccc3o2)cc1`, with 89% (inactive); and `COc1ccc(CCNC(=O)c2ccc3c(c2)OCO3)cc1`, with 110% (inactive).

With `CN1CCN(CC(=O)NCCc2ccc(F)cc2)CC1`, the survival was 83% (inactive). Regarding `Cc1oc(-c2ccc(Cl)cc2)nc1CN1CCCC(C(=O)NCCc2ccc(Cl)cc2)C1` (stereo unspecified), the survival is 54% (inactive). The figure for `CCOc1ccc(-c2cc(CCCC(=O)NCCc3cc(OC)c(OC)c(OC)c3)no2)cc1` is 43% (active); for `O=C(CSc1nc2ccccc2nc1Cc1ccc(Cl)cc1)N1CCN(c2ccccc2F)CC1` it is 71% (inactive). The figure for `O=C(NCc1cccc(Br)c1)C1CCCCN1S(=O)(=O)c1ccc(F)cc1` (stereo unspecified) is 89% (inactive).
